Results published in PubChem BioAssay (Tox21).
Records with an inconclusive call do not appear. The source made the active and inactive calls. Calls follow the shape of the dose curve; as a rule, active = well fitted curve in the direction sought with a large enough effect in the repeat runs; inconclusive = weak or mixed curves; inactive = no such curve, though single readings can be large; an effect the other way counts as inactive or inconclusive.

Legend:
[1] = A CellTox Green Cytotoxicity Assay to monitor cytotoxicity in HEK293 cells - 40 hour (AID 1224871); also: nearly all actives have a fitted effect of over 45% in size; also: potency is read from the fitted curve at half-maximal effect
Outline: (§1)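 Each value comes from one timepoint of a single continuous run in which HEK293 cells with CellTox Green were exposed to compound for up to 40 h at 37 C, dye fluorescence rising with cell death.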

[2] = qHTS RealTime-Glo MT Cell Viability Assay in HEK293 cells - 16 hour (AID 1224872); also: nearly all actives have a fitted effect of over 50% in size; also: potency is read from the fitted curve at half-maximal effect
Outline: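 HEK293 cells seeded with NanoLuc/prosubstrate reagent, rested 5 h at 37 C, then dosed and kept at 37 C up to 40 h. Nonlytic real-time luminescence from viable cells read at 0, 8, 16, 24, 32 and 40 h.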

[3] = qHTS RealTime-Glo MT Cell Viability Assay in HepG2 cells - 8 hour (AID 1224873); also: nearly all actives have a fitted effect of over 55% in size
Outline: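 Real-time viability: cells seeded at 600 per well together with NanoLuc and cell-permeant prosubstrate, compounds added after 5 h incubation. Luminescence tracked at 0, 8, 16, 24, 32 and 40 h of exposure.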

[4] = qHTS RealTime-Glo MT Cell Viability Assay in HEK293 cells - 40 hour (AID 1224874); details: RealTime-Glo luminescence; max response: hits give low values; also: nearly all actives have a fitted effect of over 50% in size; also: potency is read from the fitted curve at half-maximal effect
Outline: (§2)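 qHTS format; HEK293 cells with NanoLuc/prosubstrate reagent, 37 C/5% CO2 for 5 h pre-dosing; compounds 23 nL in DMSO; luminescence at each time point reflects viable cells.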

[5] = A CellTox Green Cytotoxicity Assay to monitor cytotoxicity in HEK293 cells - 24 hour (AID 1224875); also: nearly all actives have a fitted effect of over 45% in size; also: potency is read from the fitted curve at half-maximal effect
Outline: as §1

[6] = A CellTox Green Cytotoxicity Assay to monitor cytotoxicity in HepG2 cells - 16 hour (AID 1224876); also: nearly all actives have a fitted effect of over 45% in size; also: potency is read from the fitted curve at half-maximal effect
Outline: (§3)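 Continuous culture of HepG2 cells with a membrane-impermeant DNA dye; rising fluorescence marks dead cells. Compound exposure lasted up to 40 h at 37 C, with reads every 8 h from 0 h.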

[7] = qHTS RealTime-Glo MT Cell Viability Assay in HepG2 cells - 32 hour (AID 1224877); also: nearly all actives have a fitted effect of over 55% in size
Outline: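 HepG2 cells (600/well) were dispensed with RealTime-Glo reagents, incubated 5 h at 37 °C, then treated with compounds in DMSO for up to 40 h. Nonlytic NanoLuc luminescence reflecting viable cells was read at each stated time point.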

[8] = A CellTox Green Cytotoxicity Assay to monitor cytotoxicity in HepG2 cells - 24 hour (AID 1224878); also: nearly all actives have a fitted effect of over 45% in size; also: potency is read from the fitted curve at half-maximal effect
Outline: as §3

[9] = A CellTox Green Cytotoxicity Assay to monitor cytotoxicity in HepG2 cells - 40 hour (AID 1224879); also: nearly all actives have a fitted effect of over 40% in size; also: potency is read from the fitted curve at half-maximal effect
Outline: as §3

[10] = qHTS RealTime-Glo MT Cell Viability Assay in HEK293 cells - 0 hour (AID 1224880)
Outline: as §2
% is scaled to controls: 0 for no effect and ±100 for the full control effect.

Cc1cc(O)c2c(O)c3c(O)cccc3cc2c1
inactive: Potency [1] | Potency [2] | Potency [3] | max response [4] -16.2% | Potency [5] | Potency [6] | Potency [7] | Potency [8] | Potency [9] | Potency [10]

C[N+]1(C)CCC(=C(c2ccccc2)c2ccccc2)CC1
inactive: Potency [1] | Potency [2] | Potency [3] | max response [4] 7.64% | Potency [5] | Potency [6] | Potency [7] | Potency [8] | Potency [9] | Potency [10]

OCC1CC=CCC1 (stereo unspecified)
inactive: Potency [1] | Potency [2] | Potency [3] | max response [4] -1.94% | Potency [5] | Potency [6] | Potency [7] | Potency [8] | Potency [9] | Potency [10]

CC(C)(CCl)c1ccccc1
inactive: Potency [1] | Potency [2] | Potency [3] | max response [4] 4.77% | Potency [5] | Potency [6] | Potency [7] | Potency [8] | Potency [9] | Potency [10]

OCCSc1ccccc1
inactive: Potency [1] | Potency [2] | Potency [3] | max response [4] -28.1% | Potency [5] | Potency [6] | Potency [7] | Potency [8] | Potency [9] | Potency [10]

O=C(O)c1ccccc1NCCc1ccccc1
inactive: Potency [1] | Potency [2] | Potency [3] | max response [4] -0.281% | Potency [5] | Potency [6] | Potency [7] | Potency [8] | Potency [9] | Potency [10]

CC(C)CCCCCOC(=O)CCCCC(=O)OCCCCCC(C)C
inactive: Potency [1] | Potency [2] | Potency [3] | max response [4] 3.71% | Potency [5] | Potency [6] | Potency [7] | Potency [8] | Potency [9] | Potency [10]

CCCCCCOC(=O)CCCCCCCC(=O)OCCCCCC
inactive: Potency [1] | Potency [2] | Potency [3] | max response [4] 1.87% | Potency [5] | Potency [6] | Potency [7] | Potency [8] | Potency [9] | Potency [10]

CCOC(=O)/C=C/C(=O)O
inactive: Potency [1] | Potency [2] | Potency [3] | max response [4] 16.2% | Potency [5] | Potency [6] | Potency [7] | Potency [8] | Potency [9] | Potency [10]

C=CCNc1nc(NCC=C)nc(N2CCN(C(c3ccc(F)cc3)c3ccc(F)cc3)CC2)n1
inactive: Potency [1] | Potency [2] | Potency [3] | max response [4] -23.1% | Potency [5] | Potency [6] | Potency [7] | Potency [8] | Potency [9] | Potency [10]

CCOC(=O)c1ccccc1OC
inactive: Potency [1] | Potency [2] | Potency [3] | max response [4] -4.86% | Potency [5] | Potency [6] | Potency [7] | Potency [8] | Potency [9] | Potency [10]

CCCC1C(CC)=CC(CC)=CN1c1ccccc1 (stereo unspecified)
active: Potency [2] 15.5 µM | Potency [4] 13.8 µM
inactive: Potency [1] | Potency [3] | Potency [5] | Potency [6] | Potency [7] | Potency [8] | Potency [9] | Potency [10]

O=S(=O)(c1ccccc1)c1ccc(Cl)cc1
inactive: Potency [1] | Potency [2] | Potency [3] | max response [4] -0.98% | Potency [5] | Potency [6] | Potency [7] | Potency [8] | Potency [9] | Potency [10]

CCCCCCCCSCCO
active: Potency [8] 43.6 µM | Potency [9] 43.6 µM
inactive: Potency [1] | Potency [2] | Potency [3] | max response [4] 0.336% | Potency [5] | Potency [6] | Potency [7] | Potency [10]

CC(C)(C)C(=O)O
inactive: Potency [1] | Potency [2] | Potency [3] | max response [4] 6.48% | Potency [5] | Potency [6] | Potency [7] | Potency [8] | Potency [9] | Potency [10]

C[C@@H]1C[C@H]2[C@@H]3CCC4=CC(=O)C=C[C@]4(C)[C@@]3(F)[C@@H](O)C[C@]2(C)[C@H]1C(=O)CO
inactive: Potency [1] | Potency [2] | Potency [3] | max response [4] -9.79% | Potency [5] | Potency [6] | Potency [7] | Potency [8] | Potency [9] | Potency [10]

Cc1nc2ccccc2s1
inactive: Potency [1] | Potency [2] | Potency [3] | max response [4] 2.93% | Potency [5] | Potency [6] | Potency [7] | Potency [8] | Potency [9] | Potency [10]

CC(=O)N(c1onc(C)c1C)S(=O)(=O)c1ccc(N)cc1
inactive: Potency [1] | Potency [2] | Potency [3] | max response [4] 4.86% | Potency [5] | Potency [6] | Potency [7] | Potency [8] | Potency [9] | Potency [10]

CCCOC(=O)c1ccc(N)cc1
inactive: Potency [1] | Potency [2] | Potency [3] | max response [4] -15% | Potency [5] | Potency [6] | Potency [7] | Potency [8] | Potency [9] | Potency [10]

Fc1c(F)c(F)c(Br)c(F)c1F
inactive: Potency [1] | Potency [2] | Potency [3] | max response [4] 0.266% | Potency [5] | Potency [6] | Potency [7] | Potency [8] | Potency [9] | Potency [10]

CCCCCC=CCC=CCCCCCCCC(=O)OCC
inactive: Potency [1] | Potency [2] | Potency [3] | max response [4] -1.44% | Potency [5] | Potency [6] | Potency [7] | Potency [8] | Potency [9]

CCn1nc(C)c2c1C(=O)NCC(c1ccc(O)cc1)=N2
inactive: Potency [1] | Potency [2] | Potency [3] | max response [4] 0.626% | Potency [5] | Potency [6] | Potency [7] | Potency [8] | Potency [9] | Potency [10]

Cc1nc2ccccn2c(=O)c1CCN1CCC(C(=O)c2ccc(F)cc2)CC1
inactive: Potency [1] | Potency [3] | Potency [5] | Potency [6] | Potency [7] | Potency [8] | Potency [9] | Potency [10]
active: Potency [2] 4.77 µM | Potency [4] 8.49 µM

CC1(C)C(=O)N(Br)C(=O)N1Cl
inactive: Potency [1] | Potency [2] | Potency [3] | max response [4] 8.13% | Potency [5] | Potency [6] | Potency [7] | Potency [8] | Potency [9] | Potency [10]

COC(=O)c1cc(Cl)ccc1NS(=O)(=O)C(F)(F)F
inactive: Potency [1] | Potency [2] | Potency [3] | max response [4] 2.62% | Potency [5] | Potency [6] | Potency [7] | Potency [8] | Potency [9] | Potency [10]

CN1CCCN=C1/C=C/c1cccs1
inactive: Potency [1] | Potency [2] | Potency [3] | max response [4] 5.88% | Potency [5] | Potency [6] | Potency [7] | Potency [8] | Potency [9] | Potency [10]

O=C(O)c1c(O)c(-c2ccccc2)nc2ccccc12
inactive: Potency [1] | Potency [2] | Potency [3] | max response [4] 0.412% | Potency [5] | Potency [6] | Potency [7] | Potency [8] | Potency [9] | Potency [10]

CCCOCCOCCO
inactive: Potency [1] | Potency [2] | Potency [3] | max response [4] 2.29% | Potency [5] | Potency [6] | Potency [7] | Potency [8] | Potency [9] | Potency [10]

COCC(O)CO (stereo unspecified)
inactive: Potency [1] | Potency [2] | Potency [3] | max response [4] -5.25% | Potency [5] | Potency [6] | Potency [7] | Potency [8] | Potency [9] | Potency [10]

COc1ccccc1N=Nc1c(S(=O)(=O)O)cc2cc(S(=O)(=O)O)cc(NC(C)=O)c2c1O
inactive: Potency [1] | Potency [2] | Potency [3] | max response [4] 1.04% | Potency [5] | Potency [6] | Potency [7] | Potency [8] | Potency [9] | Potency [10]

NCC1CCCC(CN)C1 (stereo unspecified)
inactive: Potency [1] | Potency [2] | Potency [3] | max response [4] -13.1% | Potency [5] | Potency [6] | Potency [7] | Potency [8] | Potency [9] | Potency [10]

CCN(Cc1cccc(S(=O)(=O)O)c1)c1ccc(C(=C2C=CC(=[N+](CC)Cc3cccc(S(=O)(=O)[O-])c3)C=C2)c2ccccc2)cc1
inactive: Potency [1] | Potency [2] | Potency [3] | max response [4] 3.22% | Potency [5] | Potency [6] | Potency [7] | Potency [8] | Potency [9]

CC(CCO)CCc1ccccc1 (stereo unspecified)
inactive: Potency [1] | Potency [2] | Potency [3] | max response [4] -8.5% | Potency [5] | Potency [6] | Potency [7] | Potency [8] | Potency [9] | Potency [10]

COC(OC)(C(=O)c1ccccc1)c1ccccc1
inactive: Potency [1] | Potency [2] | Potency [3] | max response [4] 1.09% | Potency [5] | Potency [6] | Potency [7] | Potency [8] | Potency [9]

CCCCCCCCCOC(C)=O
inactive: Potency [1] | Potency [2] | Potency [3] | max response [4] -10.8% | Potency [5] | Potency [6] | Potency [7] | Potency [8] | Potency [9] | Potency [10]

O=C(/C=C/c1ccccc1)OCCCc1ccccc1
inactive: Potency [1] | Potency [2] | Potency [3] | max response [4] -1.1% | Potency [5] | Potency [6] | Potency [7] | Potency [8] | Potency [9] | Potency [10]

CC(C)(O)c1ccccc1CC[C@@H](SCC1(CC(=O)O)CC1)c1cccc(/C=C/c2ccc3ccc(Cl)cc3n2)c1
inactive: Potency [1] | Potency [2] | Potency [3] | max response [4] 0.38% | Potency [5] | Potency [6] | Potency [7] | Potency [8] | Potency [9] | Potency [10]

c1cnc2c(n1)CCCC2
inactive: Potency [2] | Potency [3] | max response [4] 1.7% | Potency [7] | Potency [10]
active: Potency [1] 43.6 µM | Potency [5] 43.6 µM | Potency [6] 38.9 µM | Potency [8] 38.9 µM | Potency [9] 38.9 µM

CC1=CC(=O)CC(C)(C)C1(O)/C=C/C(C)=C\C(=O)O (stereo unspecified)
inactive: Potency [1] | Potency [2] | Potency [3] | max response [4] 8.54% | Potency [5] | Potency [6] | Potency [7] | Potency [8] | Potency [9] | Potency [10]

CC(=O)Nc1ccc(N)cc1
inactive: Potency [1] | Potency [2] | Potency [3] | max response [4] 4.7% | Potency [5] | Potency [6] | Potency [7] | Potency [8] | Potency [9] | Potency [10]

COC(=O)c1cc(S(N)(=O)=O)ccc1OC
inactive: Potency [1] | Potency [2] | Potency [3] | max response [4] 7.1% | Potency [5] | Potency [6] | Potency [7] | Potency [8] | Potency [9] | Potency [10]

CCC(C)(O)CCC=C(C)C (stereo unspecified)
inactive: Potency [1] | Potency [2] | Potency [3] | max response [4] -9.96% | Potency [5] | Potency [6] | Potency [7] | Potency [9] | Potency [10]
